Bioassay records: PubChem BioAssay, NMMLSC
B2AR ag – activates human beta-2 adrenergic receptor causing internalization. AID 504454. Am2.2-beta2AR cells, FAP receptor internalization, flow cytometry. P07550. response, % (no concentration beside the values). 340,000 tested, 0.43% active;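 active = response above a set limit, near 3 SD of response in nonfluorescent compounds, cut at about 42% in these data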
MEKK2 WT-MEK5 – raises or lowers MEK5 binding to wildtype human MEKK2 PB1 domain; Q9Y2U5; 290,000 tested, 1.1% active; binding response (% of control), % at 10 µM; bead flow cytometry, Alexa488-MEK5 binding to MEKK2 WT; actives lie on both sides; in the data active = binding response below about 67% or above about 130%
MEKK2 mut-MEK5 – signal of MEK5 binding to mutant human MEKK2 PB1 domain; bead flow cytometry, Alexa488-MEK5 binding to MEKK2 mutant; percent response, % at 10 µM; 290,000 tested, 0.35% active; in the data active = percent response above about 24%, passing the limit was not always enough
GRK2 aptamer HTS – inhibitors of human GRK2 displacing RNA aptamer; P25098; bead flow cytometry, FAM-aptamer displacement from GRK2; inhibition of aptamer binding, % at 10 µM; 330,000 tested, 0.59% active; AID 488847;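 active = inhibition of aptamer binding above 40%, roughly 3 SD of noise, on plates passing a quality check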;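 note: median bead fluorescence of bound FAM aptamer so fluorescent compounds give negative values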
Target sequence (P25098 whole entry, looked up): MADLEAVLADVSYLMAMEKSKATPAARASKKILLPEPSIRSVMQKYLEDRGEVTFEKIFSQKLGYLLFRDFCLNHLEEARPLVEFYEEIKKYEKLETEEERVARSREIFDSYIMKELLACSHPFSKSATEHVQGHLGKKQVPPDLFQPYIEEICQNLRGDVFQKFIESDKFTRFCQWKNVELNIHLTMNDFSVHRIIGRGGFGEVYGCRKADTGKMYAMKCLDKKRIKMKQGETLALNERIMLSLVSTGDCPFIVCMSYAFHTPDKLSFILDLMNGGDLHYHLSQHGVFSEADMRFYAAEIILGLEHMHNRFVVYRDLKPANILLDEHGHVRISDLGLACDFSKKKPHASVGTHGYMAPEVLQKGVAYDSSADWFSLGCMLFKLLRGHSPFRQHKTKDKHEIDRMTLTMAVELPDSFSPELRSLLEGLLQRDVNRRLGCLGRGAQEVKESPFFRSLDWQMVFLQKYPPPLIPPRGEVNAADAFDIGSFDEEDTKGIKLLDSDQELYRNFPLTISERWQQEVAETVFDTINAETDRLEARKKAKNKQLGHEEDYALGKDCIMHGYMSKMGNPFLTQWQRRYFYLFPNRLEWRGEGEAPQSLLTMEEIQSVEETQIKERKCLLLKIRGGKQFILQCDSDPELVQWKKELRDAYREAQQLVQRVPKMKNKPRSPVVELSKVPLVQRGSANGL
MEKK3 PB1 HTS – raises or lowers MEK5 binding to the human MEKK3 PB1 domain; Q99759; bead-based flow cytometry, Alexa488-MEK5 binding to MEKK3; actives lie on both sides; 0 = blocked by unlabeled MEK5, 100 = vehicle; binding response (% of control), % at 10 µM; 290,000 tested, 1.4% active;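 active = binding response more than 3 SD above or below the average of its plate-row segment, actives on both sides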;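 note: Alexa488 bead fluorescence after subtracting the streptavidin-only scavenger bead signal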
GRK2 CP1 – human GRK2 inhibition confirmation, cherry pick 1 | 2,000 tested, 4% active | aptamer displacement, % at 10 µM | shares compounds with GRK2 aptamer HTS | AID 504451 | bead-bound GRK2, FAM-aptamer displacement, flow cytometry;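 active = aptamer displacement above 40%, near three times the noise of non-fluorescent compounds, on plates passing quality checks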;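 note: negative values mostly reflect intrinsic compound fluorescence rather than true enhancement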
Aptamer quench SP – quenches fluorescent RNA aptamer, GRK2 hit artifact; shares compounds with GRK2 aptamer HTS; Carboxyfluorescein RNA aptamer on beads, flow cytometry quenching; hits give low values; fluorescence response (% of DMSO), % at 10 µM; 2,000 tested, under 10 active; AID 504580;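 active = compounds that quench the bead-bound fluorescent RNA probe, cutting fluorescence to under half of the solvent control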;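 note: counterscreen run without GRK2 so only probe quenching by compound is measured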
GRK2 CP2 – human GRK2 inhibition confirmation, cherry pick 2 | shares compounds with GRK2 aptamer HTS | bead-bound GRK2, FAM-aptamer displacement, flow cytometry | inhibition of aptamer binding, % at 10 µM | 360 tested, under 10 active;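 active = inhibition of aptamer binding above 40%, about triple the noise seen with nonglowing compounds, on plates passing quality control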;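 note: negative values mostly come from compounds that fluoresce themselves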
FAM quench SP – counter-screen for GRK2 binding hits: quenchers of fluorescent RNA aptamer; shares compounds with GRK2 aptamer HTS; carboxyfluorescein RNA aptamer beads, flow cytometry quenching; hits give low values; 360 tested, under 10 active; fluorescence response vs DMSO, % at 10 µM; AID 588494;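 active = response vs DMSO under 50%, meaning signal dropped by over half, treated as fluorescence quencher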;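 note: labelled aptamer on streptavidin beads without GRK2 as a quench counter-screen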
Of the large screens only hits and unclear results are named; the others gave an inactive call (follow-up assays come after a bar, where shown). The list is not random: actives were taken first. Their share in the collection is about 2.9%.

Oc1nc(Nc2ccccc2)sc1/C=C1\C=Nc2ccccc21	GRK2 aptamer HTS 45 | GRK2 CP1 inactive | Aptamer quench SP inactive
Cc1nc2cc(C(=O)N3CCc4ccccc43)ccc2n1-c1ccc(F)c(F)c1	GRK2 aptamer HTS 93.0 | GRK2 CP2 inactive | FAM quench SP inactive
O=C(NCC1CCCO1)c1cccc(NC(=O)c2ccco2)c1 (configuration not stated)	none | GRK2 CP1 inactive | Aptamer quench SP inactive
CCN(CC)C(=S)SCC(=O)c1ccc(Br)cc1	none
COc1ccc(CN2C(=O)C(CC(C)C)Nc3ncnc(N4CCOCC4)c32)cc1 (configuration not stated)	GRK2 aptamer HTS 97 (no result: MEKK2 WT-MEK5, MEKK2 mut-MEK5, MEKK3 PB1 HTS) | GRK2 CP1 inactive | Aptamer quench SP inactive
CCCCn1c(-c2ccco2)nc2oc3ccccc3c(=O)c2c1=O	none
CN(Cc1ccccc1)C(=O)c1[nH]cnc1C(=O)Nc1cccc(Cl)c1	none (no result: MEKK2 WT-MEK5, MEKK2 mut-MEK5, MEKK3 PB1 HTS) | GRK2 CP1 inactive | Aptamer quench SP inactive
COc1ccccc1OCCNC(=O)c1ccccc1C	none
CC(C)(C)OC(=O)[C@H](Cc1ccccc1)NC(=O)c1[nH]cnc1C(=O)Nc1cccc(Cl)c1	none | GRK2 CP1 inactive | Aptamer quench SP inactive
Cc1[nH]c(C)c(C(=O)/C=C/c2ccc([N+](=O)[O-])cc2)c1C	none
Cc1cc2cc(CN3C(=O)c4ccccc4C3=O)ccc2n1C	GRK2 aptamer HTS 46 | GRK2 CP1 inactive | Aptamer quench SP inactive
O=C(Nc1ccc2oc(-c3cccnc3)nc2c1)c1ccc2c(c1)OCCO2	GRK2 aptamer HTS 60 | GRK2 CP1 inactive | Aptamer quench SP inactive
COc1ccc2oc(C(=O)N(C)CCOc3ccccc3)c(C)c2c1	none
O=C(CCSCCC(=O)NCc1ccccc1)NCc1ccccc1	GRK2 aptamer HTS 87 | GRK2 CP1 inactive | Aptamer quench SP inactive
CC(C)N1C(=O)c2ccccc2C1C(=O)NCCc1ccccc1 (configuration not stated)	none | GRK2 CP1 inactive | Aptamer quench SP inactive
CC(C)(C)NC(=O)NC(=O)CN1CCN(Cc2ccccc2)CC1	none
COc1ccc(N(C(=O)c2ccco2)C(C(=O)NC2CCCC2)c2ccncc2)cc1 (configuration not stated)	GRK2 aptamer HTS 83.0 | GRK2 CP1 inactive | Aptamer quench SP inactive
CC1CCCC(NCC(O)COC(c2ccc(F)cc2)c2ccc(F)cc2)C1C (configuration not stated)	MEKK2 WT-MEK5 143 | GRK2 CP1 inactive | Aptamer quench SP inactive
NC(=O)Cc1ccc(C(=O)c2ccccc2F)s1	none | GRK2 CP1 inactive | Aptamer quench SP inactive
O=C(Nc1cccc(Cl)c1)c1cnc[nH]1	GRK2 aptamer HTS 58.0 | GRK2 CP1 inactive | Aptamer quench SP inactive
COc1cccc(N2CCN(C(=O)c3cc4c(s3)CCCCC4)CC2)c1	none (no result: MEKK2 WT-MEK5, MEKK2 mut-MEK5, MEKK3 PB1 HTS)
COc1ccc(CN(C(=O)/C=C/C(=O)c2ccc(OC)cc2O)C(C(=O)NC2CCCCC2)c2ccncc2)cc1 (configuration not stated)	none
CCCCNc1ccc(S(N)(=O)=O)cc1[N+](=O)[O-]	none (no result: B2AR ag)
COc1cc(NC(=S)N2CCCC2)cc(OC)c1	none
